Test results: PubChem BioAssay (EPA / NIEHS)
Several values for one entry are separate records, joined by “and”; a condition that tells them apart may be missing. Identical values can stand only once. Activity calls are given as the source filed them. The calls were made as follows: active = hit-call score of the fitted dose curve at least 0.9, where 1 is the maximum; inactive = score below 0.9.

Legend:
[1] = read-out: Monokine induced gamma interferon (MIG), CXCL9 (gene 4283); assay: BSK_CASM3C_MIG: BioMAP Diversity Plus: CASM3C Assay for Monokine induced gamma interferon (MIG) Biomarker Activity (AID 2283048); conditions: primary human coronary artery smooth muscle cells; actives raise or lower the signal;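 also: MIG protein level measured by ELISA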
[2] = read-out: Thrombomodulin, THBD (gene 7056); assay: BSK_CASM3C_Thrombomodulin: BioMAP Diversity Plus: CASM3C Assay for Thrombomodulin Biomarker Activity (AID 2283051); conditions: primary human coronary artery smooth muscle cells; actives raise or lower the signal;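 also: thrombomodulin protein level measured by ELISA 24 h after dosing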
[3] = read-out: Tissue Factor, F3 (gene 2152); assay: BSK_CASM3C_TissueFactor: BioMAP Diversity Plus: CASM3C Assay for Tissue Factor Biomarker Activity (AID 2283052); conditions: primary human coronary artery smooth muscle cells; actives raise or lower the signal;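 also: cell surface tissue factor protein level read by ELISA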
[4] = read-out: Urokinase-type plasminogen activator receptor (uPAR), PLAUR (gene 5329); assay: BSK_CASM3C_uPAR: BioMAP Diversity Plus: CASM3C Assay for Urokinase-type plasminogen activator receptor (uPAR) Biomarker Activity (AID 2283054); conditions: primary human coronary artery smooth muscle cells; actives raise or lower the signal;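 also: cell-surface uPAR protein level quantified by ELISA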
[5] = read-out: Collagen III, COL3A1 (gene 1281); assay: BSK_hDFCGF_CollagenIII: BioMAP Diversity Plus: hDFCGF Assay for Collagen III Biomarker Activity (AID 2283056); conditions: primary human foreskin fibroblasts; actives raise or lower the signal
Outline: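 Response relative to DMSO, fitted in both directions, reflects ELISA-measured collagen III in human primary skin fibroblasts 24 h after compound addition.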

[6] = read-out: Epidermal growth factor receptor (EGFR), EGFR (gene 1956); assay: BSK_hDFCGF_EGFR: BioMAP Diversity Plus: hDFCGF Assay for Epidermal growth factor receptor (EGFR) Biomarker Activity (AID 2283057); conditions: primary human foreskin fibroblasts; actives raise or lower the signal
Outline: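 EGFR levels by ELISA in human dermal fibroblast cultures, 24 h post-treatment, fitted bidirectionally versus DMSO. Parallel wells stained with sulforhodamine B to detect overt cytotoxicity.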

[7] = read-out: Interleukin-8 (IL8), CXCL8 (gene 3576); assay: BSK_hDFCGF_IL8: BioMAP Diversity Plus: hDFCGF Assay for Interleukin-8 (IL8) Biomarker Activity (AID 2283058); conditions: primary human foreskin fibroblasts; actives raise or lower the signal
Outline: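 Fibroblast monolayers (human foreskin, hDFCGF) received test chemical for 24 h before ELISA detection of IL-8; either increases or decreases relative to DMSO count as activity.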

[8] = BSK_hDFCGF_Proliferation: Cell Proliferation Assessment in the BioMAP Diversity Plus: hDFCGF Assay (AID 2283059); conditions: primary human foreskin fibroblasts;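 also: curves fitted for both rise and fall of signal versus DMSO baseline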
Outline: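 Total protein read at 560 nm after 0.1% SRB staining of TCA-fixed human skin fibroblasts, […]. Activity is fitted in both directions relative to DMSO as baseline.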

[9] = BSK_hDFCGF_SRB: Viability Assessment in the BioMAP Diversity Plus: hDFCGF Assay (AID 2283061); conditions: primary human foreskin fibroblasts;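 also: cells exposed to compound for 24 h before the read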
Outline: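 SRB-based viability read on primary human skin fibroblasts at 24 h: TCA fixation, 0.1% dye, 560 nm. Gain or loss of signal is fitted against the DMSO negative control.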

[10] = read-out: TIMP metallopeptidase inhibitor 1 (TIMP1), TIMP1 (gene 7076); assay: BSK_hDFCGF_TIMP1: BioMAP Diversity Plus: hDFCGF Assay for TIMP metallopeptidase inhibitor 1 (TIMP1) Biomarker Activity (AID 2283062); conditions: primary human foreskin fibroblasts; actives raise or lower the signal
Outline: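 Bidirectional curve fitting against DMSO baseline yielded this endpoint, based on ELISA detection of TIMP-1 in primary human foreskin fibroblasts exposed to compound for 24 h.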

[11] = read-out: Vascular cell adhesion molecule 1 (VCAM1), VCAM1 (gene 7412); assay: BSK_hDFCGF_VCAM1: BioMAP Diversity Plus: hDFCGF Assay for Vascular cell adhesion molecule 1 (VCAM1) Biomarker Activity (AID 2283065); conditions: primary human foreskin fibroblasts; actives raise or lower the signal;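 as to AC50: VCAM-1 protein level quantified by ELISA after 24 h chemical exposure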
Outline: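 Measured after 24 h chemical treatment of primary human skin fibroblasts, VCAM-1 was detected by ELISA and concentration-response analysed in both directions versus DMSO vehicle.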

[12] = read-out: Plasminogen activator inhibitor-1 (PAI1), SERPINE1 (gene 5054); assay: BSK_hDFCGF_PAI1: BioMAP Diversity Plus: hDFCGF Assay for Plasminogen activator inhibitor-1 (PAI1) Biomarker Activity (AID 2283066); conditions: primary human foreskin fibroblasts; actives raise or lower the signal
Outline: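 PAI-1 levels in human dermal foreskin fibroblasts were quantified by ELISA 24 h after dosing, with gain or loss analysed against DMSO. Overt cytotoxicity was checked by sulforhodamine B total-protein staining in parallel cultures.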

[13] = read-out: Intercellular Adhesion Molecule 1 (ICAM1), ICAM1 (gene 3383); assay: BSK_KF3CT_ICAM1: BioMAP Diversity Plus: KF3CT Assay for Intercellular Adhesion Molecule 1 (ICAM1) Biomarker Activity (AID 2283067); conditions: primary human keratinocytes with fibroblasts; actives raise or lower the signal
Outline: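 Bidirectional curve fitting against a DMSO baseline was applied to ICAM-1 ELISA signal from primary human skin co-cultures harvested 24 h after treatment, with SRB staining of parallel wells for overt cytotoxicity.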

[14] = read-out: Interferon-gamma inducible Protein 10 (IP10), CXCL10 (gene 3627); assay: BSK_KF3CT_IP10: BioMAP Diversity Plus: KF3CT Assay for Interferon-gamma inducible Protein 10 (IP10) Biomarker Activity (AID 2283068); conditions: primary human keratinocytes with fibroblasts; actives raise or lower the signal
Outline: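 Human keratinocyte plus foreskin fibroblast primary co-culture exposed to test chemical for 24 h; IP-10 measured by ELISA. Concentration-response fitted bidirectionally against DMSO control as baseline.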

[15] = BSK_KF3CT_SRB: Viability Assessment in the BioMAP Diversity Plus: KF3CT Assay (AID 2283069); conditions: primary human keratinocytes with fibroblasts
Outline: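 Cytotoxicity was gauged by SRB staining (0.1% SRB, 10% TCA fixation, 560 nm) of parallel cultures at 24 h. The cells were primary human skin keratinocytes co-cultured with fibroblasts, and activity was fitted in both directions against DMSO.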

[16] = read-out: Interleukin-1 alpha (IL1a), IL1A (gene 3552); assay: BSK_KF3CT_IL1a: BioMAP Diversity Plus: KF3CT Assay for Interleukin-1 alpha (IL1a) Biomarker Activity (AID 2283070); conditions: primary human keratinocytes with fibroblasts; actives raise or lower the signal
Outline: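 IL-1a was detected by ELISA 24 h after chemical treatment of a co-culture of human skin keratinocytes and foreskin fibroblasts. Gain or loss of signal was fitted against the DMSO baseline.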

[17] = read-out: TIMP metallopeptidase inhibitor 2 (TIMP2), TIMP2 (gene 7077); assay: BSK_KF3CT_TIMP2: BioMAP Diversity Plus: KF3CT Assay for TIMP metallopeptidase inhibitor 2 (TIMP2) Biomarker Activity (AID 2283071); conditions: primary human keratinocytes with fibroblasts; actives raise or lower the signal
Outline: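 TIMP-2 measured by ELISA at 24 h in human keratinocyte/fibroblast primary co-cultures exposed to chemicals. Both increases and decreases were fitted against DMSO. Parallel cultures were stained with SRB for total protein as an overt-cytotoxicity check.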

[18] = read-out: Matrix Metallopeptidase 9 (MMP9), MMP9 (gene 4318); assay: BSK_KF3CT_MMP9: BioMAP Diversity Plus: KF3CT Assay for Matrix Metallopeptidase 9 (MMP9) Biomarker Activity (AID 2283074); conditions: primary human keratinocytes with fibroblasts; actives raise or lower the signal;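 as to AC50: MMP9 protein level quantified by ELISA in the co-culture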
Outline: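 MMP-9 quantified by ELISA after 24 h chemical treatment of primary human skin keratinocyte/fibroblast co-cultures; gain or loss fitted against DMSO, with parallel SRB staining (0.1% SRB, 560 nm) for overt cytotoxicity.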

[19] = read-out: urokinase plasminogen activator (uPA), PLAU (gene 5328); assay: BSK_KF3CT_uPA: BioMAP Diversity Plus: KF3CT Assay for urokinase plasminogen activator (uPA) Biomarker Activity (AID 2283075); conditions: primary human keratinocytes with fibroblasts; actives raise or lower the signal
Outline: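 ELISA read-out of uPA 24 h after dosing human skin keratinocytes co-cultured with foreskin fibroblasts. Signal change fitted both ways relative to DMSO; sulforhodamine B on parallel cultures marks overt cytotoxicity.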

[20] = read-out: E-selectin (Homo sapiens) (UniProt P16581); assay: BSK_LPS_Eselectin: BioMAP Diversity Plus: LPS Assay for Eselectin Biomarker Activity (AID 2283077); conditions: primary human HUVEC with PBMC; actives raise or lower the signal
Outline: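 Dose chemical onto LPS-driven HUVEC/PBMC co-culture; after 24 h, run ELISA for E-selectin; fit up- and down-going responses relative to DMSO control.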

Measured: AC50

Chain of E-selectin (Homo sapiens) (P16581 whole entry, looked up): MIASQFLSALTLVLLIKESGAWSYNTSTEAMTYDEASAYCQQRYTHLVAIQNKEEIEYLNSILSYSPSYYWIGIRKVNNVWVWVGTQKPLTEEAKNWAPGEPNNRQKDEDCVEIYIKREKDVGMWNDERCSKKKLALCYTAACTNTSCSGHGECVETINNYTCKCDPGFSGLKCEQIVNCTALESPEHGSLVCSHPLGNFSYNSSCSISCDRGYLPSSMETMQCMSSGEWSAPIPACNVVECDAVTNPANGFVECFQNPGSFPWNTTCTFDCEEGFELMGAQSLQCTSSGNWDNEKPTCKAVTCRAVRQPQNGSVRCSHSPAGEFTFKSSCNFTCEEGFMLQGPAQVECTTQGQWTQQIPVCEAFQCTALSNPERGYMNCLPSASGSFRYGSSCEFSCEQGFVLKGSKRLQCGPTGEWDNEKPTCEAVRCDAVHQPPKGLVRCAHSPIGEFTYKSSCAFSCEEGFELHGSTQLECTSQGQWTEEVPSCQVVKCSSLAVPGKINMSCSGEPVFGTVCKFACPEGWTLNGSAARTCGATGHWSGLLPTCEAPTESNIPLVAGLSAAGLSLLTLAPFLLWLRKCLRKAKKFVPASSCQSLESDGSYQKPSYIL

CCCCCCCCCCC1CO1 (stereo not given)
inactive: [1] | [2] | [6]
active: [3] 30.2 µM | [4] 34.3 µM | [5] 20 µM | [7] 28.5 µM | [8] 20 µM | [9] 27.6 µM | [10] 20 µM | [11] 25.7 µM | [12] 20 µM | [13] 29.3 µM | [14] 4.61 µM | [15] 33.4 µM | [16] 25.3 µM | [17] 24.2 µM | [18] 36.1 µM | [19] 28 µM | [20] 36.1 µM

CN(C)CCC(c1ccc(Cl)cc1)c1ccccn1 (stereo not given)
inactive: all assays above

Cc1cc(-n2nc3ccc(Cl)cc3n2)c(O)c(C(C)(C)C)c1
inactive: all assays above

CN(C)Cc1cc(C(C)(C)C)c(O)c(C(C)(C)C)c1
active: [5] 26.9 µM and 20 µM | [8] 23.9 µM and 24.5 µM | [11] 12.1 µM and 20 µM
inactive: all other assays above

O=C(C(=O)c1ccccc1)c1ccccc1
inactive: all assays above

CCCCCCCCCCCCCCCCCC[N+](C)(C)C
active: [1] 9.22 µM | [3] 3.27 µM | [4] 6.31 µM | [6] 2.81 µM | [7] 8.41 µM | [8] 0.388 µM | [9] 1.34 µM | [10] 3.47 µM | [11] 2.33 µM | [12] 1.13 µM | [13] 3.6 µM | [14] 3.66 µM | [15] 2.49 µM | [16] 6.81 µM | [17] 1.2 µM | [18] 3.32 µM | [19] 3.33 µM | [20] 8.27 µM
inactive: [2] | [5]

CCCCCCC(O)CCCCCCCCCCC(=O)OC (stereo not given)
active: [8] 4.09 µM | [12] 6.22 µM
inactive: all other assays above
